# Over roughly 33,000 sequences, “e-score” has its median near -0.053; the highest 2% begin near 0.38. This is one part of a sample in which the highest values are shown more often than they occur.
# Molecular target: T1, SIX1 homeodomain (reference allele) (human, UniProt Q15475 108-198)
# T1 sequence: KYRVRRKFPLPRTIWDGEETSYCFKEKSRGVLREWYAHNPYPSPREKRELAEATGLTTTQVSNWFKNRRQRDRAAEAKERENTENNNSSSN
# Experiment: universal protein binding microarray; Universal all-10-mer PBM (8x60K, AMADID 030236), 300 nM GST-tagged protein, Alexa Fluor 488 anti-GST; buffer, salt, pH and temperature not stated (as in Berger); high values mean tight binding
# Conditions: protein: ivt; tags: N-terminal GST; dsDNA, one strand shown
# Procedure, shortened: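 After in vitro transcription/translation, GST-tagged homeodomains were quantified against a recombinant GST standard curve by anti-GST western blot. They were then placed in duplicate at 300 nM final concentration on universal 'all 10-mer' protein binding microarrays of 8×60K format.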
row,Sequence,binding signal [E-score]
1,CATGGTGA,0.225 ± 0.035
2,ACACCCAT,0.271 ± 0.0323
3,GATACTAA,0.362 ± 0.0288
4,CAGGATAG,0.315 ± 0.00491
5,CGGCGATC,0.302 ± 0.0621
6,ATATCCAA,0.358 ± 0.01
7,GATCCTCA,0.295 ± 0.0129
8,GTGTCGCA,0.173 ± 0.106
9,CAGTTATC,0.176 ± 0.0291
10,GATAGTTA,0.153 ± 0.035
11,ATCATGAC,0.197 ± 0.0404
12,ATGGGATA,0.36 ± 0.00494
13,GATTATAC,0.34 ± 0.0371
14,CCATGATA,0.376 ± 0.00711
15,GAATCCCC,0.23 ± 0.0451
16,ATCTGACC,0.282 ± 0.0195
17,CGAGTACC,0.185 ± 0.0226
18,CTATCAGC,0.202 ± 0.00952
19,ATTATCCC,0.274 ± 0.0711
20,ACTAATCT,0.192 ± 0.0141
21,CGATTAAA,0.156 ± 0.0382
22,AGAACACC,0.179 ± 0.0208
23,AGGATAAG,0.181 ± 0.0696
24,GGTGAGAA,0.162 ± 0.0553
25,CCGATAGC,0.329 ± 0.00875

row,Sequence,binding signal [E-score]
1,CAGATATC,0.456 ± 0.0169
2,ACATACCG,0.162 ± 0.0512
3,CCCTTGGA,0.213 ± 0.00655
4,CCTATCAA,0.288 ± 0.0228
5,CCATATCA,0.472 ± 0.0124
6,CCGGTGTA,0.332 ± 0.0356
7,ATATCGGG,0.4018 ± 0.00171
8,TCGATACA,0.348 ± 0.00588
9,CTCGATGA,0.165 ± 0.00668
10,AACACCGC,0.293 ± 0.041
11,AAGTGATC,0.391 ± 0.00486
12,CACCCGGA,0.276 ± 0.0383
13,AATCCCAC,0.158 ± 0.00675
14,AGACTATA,0.204 ± 0.0102
15,AATATCGG,0.312 ± 0.0183
16,ACGATACA,0.3689 ± 0.00151
17,AATGATAC,0.467 ± 0.0253
18,TCTATACA,0.243 ± 0.0131
19,GAGGGATA,0.412 ± 0.00552
20,ATGAGACG,0.251 ± 0.0275
21,ATCGAAGA,0.293 ± 0.0315
22,AAGATCCT,0.326 ± 0.0346
23,CTGAAACC,0.155 ± 0.0131
24,CCTATGTA,0.156 ± 0.0122
25,ACCGGAGA,0.201 ± 0.00786

row,Sequence,binding signal [E-score]
1,ATGACACC,0.4711 ± 0.00199
2,ATCTCAAT,0.183 ± 0.0808
3,CTACGATA,0.321 ± 0.0303
4,CCCCGTAG,0.176 ± 0.139
5,ATCAATCA,0.221 ± 0.00233
6,ATCGGCAT,0.205 ± 0.0425
7,ACTATCCT,0.318 ± 0.0157
8,ATCAAGCG,0.228 ± 0.0527
9,AGCATATC,0.408 ± 0.0304
10,ACGATAGG,0.269 ± 0.00971
11,ACTATCGC,0.2364 ± 0.00196
12,AGATATCC,0.442 ± 0.0272
13,ATCGTACC,0.217 ± 0.0516
14,ATCAAGTA,0.234 ± 0.0311
15,CTTAACAC,0.151 ± 0.0479
16,CATTGCGG,0.222 ± 0.028
17,CGTGGATA,0.362 ± 0.0371
18,AGGGCGAT,0.284 ± 0.0121
19,ATTGATGC,0.182 ± 0.0328
20,GGAGACAC,0.219 ± 0.0128
21,GATACGCC,0.4525 ± 0.00258
22,GCATATCC,0.391 ± 0.00731
23,GGTGATAC,0.4856 ± 0.00178
24,GGTGTTGA,0.258 ± 0.0174
25,ACACCGAC,0.256 ± 0.0314

row,Sequence,binding signal [E-score]
1,CATTAATA,0.154 ± 0.0188
2,ATCACTAA,0.166 ± 0.051
3,AGTGTCAA,0.168 ± 0.0652
4,CTGAGATA,0.248 ± 0.0841
5,TGATCGCA,0.171 ± 0.0248
6,TCATATGA,0.303 ± 0.0253
7,ATTTAATA,0.164 ± 0.0598
8,GAATATCC,0.276 ± 0.0527
9,CAACACCG,0.268 ± 0.021
10,AGTACACC,0.209 ± 0.0287
11,AAATACCT,0.173 ± 0.0423
12,CCGAAACC,0.185 ± 0.0211
13,GATCGTGA,0.229 ± 0.0511
14,CTATGAGA,0.177 ± 0.0191
15,CCTGATCG,0.197 ± 0.0659
16,ATTTGATC,0.215 ± 0.0531
17,GTGTCAAA,0.311 ± 0.019
18,GAAGTATA,0.261 ± 0.108
19,CGGTGTCC,0.352 ± 0.0179
20,AGTCATAT,0.257 ± 0.0554
21,ATGATCCC,0.448 ± 0.0106
22,ATATCCCG,0.42 ± 0.0102
23,ATACGGGG,0.335 ± 0.018
24,GATATTGC,0.323 ± 0.0993
25,ACACCGCG,0.283 ± 0.0738

row,Sequence,binding signal [E-score]
1,ATATTCAG,0.164 ± 0.0437
2,CGCGGATC,0.365 ± 0.0314
3,CCCCTATA,0.198 ± 0.0352
4,GATACGTA,0.4288 ± 0.00319
5,AGTATCAC,0.464 ± 0.0196
6,CAAAGATC,0.209 ± 0.0122
7,CCATATCG,0.4544 ± 0.00281
8,ATATCTTA,0.345 ± 0.0615
9,CTATATTA,0.152 ± 0.0427
10,ATACTTAG,0.205 ± 0.0528
11,CGGGTGTA,0.265 ± 0.0586
12,ACCGTATC,0.449 ± 0.00906
13,ACCTGCTA,0.2283 ± 0.000693
14,ACGCTATC,0.296 ± 0.0306
15,CCGATCGG,0.319 ± 0.0282
16,ATACGGAT,0.4254 ± 0.00356
17,ATCAGCCA,0.237 ± 0.00617
18,ATAGGGCG,0.158 ± 0.0277
19,CATATTAA,0.175 ± 0.121
20,ATCCACGG,0.187 ± 0.0301
21,AGCGGATG,0.154 ± 0.049
22,GTATTGAA,0.213 ± 0.0401
23,AGTATACG,0.26 ± 0.0621
24,ACACCGGT,0.39 ± 0.0245
25,GTCTACAC,0.152 ± 0.0214

row,Sequence,binding signal [E-score]
1,ACGATACG,0.4317 ± 0.000841
2,AGCCGGTA,0.169 ± 0.00673
3,GATGGATA,0.3768 ± 0.0011
4,ATCAACAA,0.222 ± 0.0259
5,ATCTCATG,0.197 ± 0.0118
6,ATCCCCTA,0.374 ± 0.0124
7,GGATCTAA,0.285 ± 0.00708
8,AACTGATA,0.409 ± 0.0324
9,GCGTATCC,0.369 ± 0.00641
10,TCCGATAA,0.223 ± 0.0291
11,GGGATCAA,0.386 ± 0.0187
12,GTGATACA,0.444 ± 0.0156
13,GCTTGATA,0.351 ± 0.0581
14,GCTAATAC,0.244 ± 0.0389
15,ATAACACC,0.301 ± 0.039
16,AGATCAGG,0.284 ± 0.0116
17,ATATCAAG,0.423 ± 0.0464
18,ACTACGAT,0.1669 ± 0.00123
19,GGGATACC,0.455 ± 0.0274
20,AGATAGTG,0.152 ± 0.0589
21,AGTGAGAT,0.306 ± 0.0146
22,AATATGAT,0.309 ± 0.00824
23,ATATGACA,0.2181 ± 0.00196
24,CAAACCCG,0.174 ± 0.0382
25,CTGATCCC,0.416 ± 0.02

row,Sequence,binding signal [E-score]
1,GATCCCAC,0.379 ± 0.0379
2,GTATGCGA,0.225 ± 0.0379
3,GACACGGA,0.196 ± 0.00735
4,GATCAAAC,0.193 ± 0.0111
5,GGAGATAC,0.41 ± 0.00953
6,ATGGATCG,0.345 ± 0.0571
7,GCATACAC,0.155 ± 0.0339
8,CGGTATAC,0.393 ± 0.00578
9,GTGATCGA,0.159 ± 0.103
10,CGGATGCC,0.214 ± 0.0396
11,CGGGATAC,0.408 ± 0.0263
12,TAACACCA,0.299 ± 0.0116
13,GATCGGGC,0.296 ± 0.015
14,GTGTCCGA,0.217 ± 0.0111
15,TATCGAGA,0.293 ± 0.0133
16,ATACTGGG,0.225 ± 0.0379
17,AGCTGGAT,0.248 ± 0.0399
18,AGCGATAC,0.453 ± 0.01
19,TATATACA,0.284 ± 0.0122
20,TATATTCA,0.166 ± 0.0205
21,TACATGTA,0.176 ± 0.041
22,ATCCGATC,0.43 ± 0.0245
23,CTGAGACC,0.261 ± 0.00696
24,AAATACGG,0.19 ± 0.0109

# Reference: PMC10668032, “Altered binding affinity of SIX1-Q177R correlates with enhanced WNT5A and WNT pathway effector expression in Wilms tumor”
